According to PubChem BioAssay (NCI):
“And” between values parts separate entries of the source, which are not always exact repeats. Equal values may be shown once. Compounds without any hit were thinned out: in the full panel of roughly 83,000, 20% have a hit.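 The test compound was applied at a single concentration to cells in 96-well plates for 48 hours, and percent growth was recorded.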 Values without a mark were called inactive. The source made the active and inactive calls. The calls were made as follows: active = growth percent below 10; inactive = the rest.

Columns and labels:
Assay in all cases: NCI-60 one-dose screen, 48 h (100 = growth as untreated, 0 = no growth, -100 = all killed)
Settings in all cases: 10 µM unless noted
DU-145 prostate = system: DU-145 prostate
K-562 leukemia = system: K-562 leukemia
MALME-3M melanoma = system: MALME-3M melanoma
MDA-MB-231 breast = system: MDA-MB-231 breast
RXF 393 renal = system: RXF 393 renal
SF-268 CNS = system: SF-268 CNS
SF-295 CNS = system: SF-295 CNS
SF-539 CNS = system: SF-539 CNS
UACC-257 melanoma = system: UACC-257 melanoma
M14 melanoma = system: M14 melanoma

Row | Compound | growth (DU-145 prostate) | growth (K-562 leukemia) | growth (MALME-3M melanoma) | growth (MDA-MB-231 breast) | growth (RXF 393 renal) | growth (SF-268 CNS) | growth (SF-295 CNS) | growth (SF-539 CNS) | growth (UACC-257 melanoma) | growth (M14 melanoma)
1 | O=C(NNc1ccccc1)c1ccccc1 | 98.1% and 71.3% | 18% and 19.8% | 99.2% | 70.6% and 53.6% | 123% | 78.9% and 58.7% | 64.5% | 95.1% and 96.7% | 56.8% and 81.2% | 53.9% and 38.5%
2 | Cc1ccc(-c2nc(C#N)c(S(=O)(=O)N(C)C)o2)cc1 | 103% | 12.3% | 52.6% | 88.1% | 105% | 104% | 100% | 102% | 94.8% | 64.3%
3 | Fc1ccc(NC(c2ccc(F)cc2)C2CCN(CCCCc3ccccc3)CC2)cc1 (stereo not given) | 19.3% | -29.1% (active) | 32.6% | 6.83% (active) | 10.9% | 44.2% | 34.6% | 40.5% | 60.7% | 24.7%
4 | CCCc1cc(C(N)=S)ccn1 | 109% | 95.3% | 93.7% | 115% | 111% | 114% | 99.1% | 100% | 112% | 102%
5 | COc1cc(C(=O)c2ccccc2C(=O)O)c(OC)c2c1CCCC2 | 99% and 106% | 85.7% and 84.7% | 90.5% and 97.3% | 87.8% and 101% | 107% and 100% | 92.5% and 101% | 97% and 102% | 97.3% and 103% | 95.9% and 99.5% | 94.4% and 97.6%
6 | CCCCCCCCCCCCCCCC(=O)O[C@@H]1[C@@H](O)[C@@H](O)C([C@H](NC(=O)[C@@H]2C[C@@H](CCC)CN2C)[C@H](C)Cl)O[C@@H]1SC (stereo not given in full) | 114% | 100% | 87.1% | 110% | 106% | 105% | 104% | 92% | 105% | 98.9%
7 | CC(=O)N1N=C(c2ccc(Nc3nc(Nc4ccc(F)cc4)nc(Nc4ccc(F)cc4)n3)cc2)CC1c1ccccc1 (stereo not given) | 116% | 80.1% | 76.2% | 80.1% | 60.6% | 86.1% | 132% | 110% | 108% | 85%
8 | Nc1nc(CSc2n[nH]c(N)n2)nc(Nc2ccccc2)n1 | 104% | 99.1% | 104% | 105% | 114% | 93.1% | 97.6% | 102% | 107% | 105%
9 | Cc1ccc(NC(=O)c2sc3nc(C)c(C(=O)c4ccccc4)cc3c2N)cc1 | 95.4% | 55.7% | 87.6% | 92% | 98.8% | 91.1% | 73.1% | 94.8% | 94.9% | 82.7%
10 | COC(=O)c1nc(-c2ccccc2)oc1S(=O)(=O)N(C)CCO | 65.4% | 22.2% | 69.6% | 78.3% | 64.8% | 92.3% | 104% | 68.7% | 63.8% | 41.1%
11 | CC[C@H](C)[C@H](NC(=O)[C@@H](N)CCC(N)=O)C(=O)N[C@@H](Cc1ccc(O)cc1)C(=O)N[C@@H](CCCCN)C(=O)N[C@@H](CCCCN)C(=O)N[C@@H](Cc1ccc(O)cc1)C(=O)N[C@@H](CCCNC(=N)N)C(=O)N[C@H](C(=O)N[C@@H](Cc1c[nH]c2ccccc12)C(=O)N[C@@H](Cc1ccc(O)cc1)C(=O)N[C@@H](CCCNC(=N)N)C(=O)N[C@@H](CCCCN)C(=O)N[C@@H](C)C(=O)N[C@@H](Cc1c[nH]c2ccccc12)C(=O)N[C@@H](CCCCN)C(=O)N[C@H](C(=O)N[C@@H](CC(C)C)C(=O)NCC(=O)N[C@@H](CCCCN)C(=O)N[C@H](C(N)=O)C(C)C)C(C)C)[C@@H](C)O | 6.03% (active) | 5.04% (active) | -30.6% (active) | -29.7% (active) | 11.4% | -29.8% (active) | 34.6% | -40.7% (active) | 66.2% | -11.8% (active)
12 | CC(Sc1ccccc1)C(=O)O (stereo not given) | 107% | 152% | 67.5% | 93.2% | 94.2% | 105% | 91.8% | 103% | 103% | 95.2%
13 | COCCn1cc(-c2csc(-c3cn(C)c4ccc(F)cc34)n2)c2cccnc21 | 69.9% | 2.01% (active) | 84.8% | 51.5% | 72.3% | 77.2% | 73.7% | 78.1% | 83.8% | 50.5%
14 | C=C(C)[C@@H]1CC[C@]2(C(=O)N3CCN(C)CC3)CC[C@]3(C)[C@H](CC[C@@H]4[C@@]5(C)CC(CCCNC(C)=O)(CCCNC(C)=O)[C@H](OC(C)=O)C(C)(C)[C@@H]5CC[C@]43C)[C@@H]12 | 108% | 81.1% | 98% | 108% | 109% | 98.9% | 99.4% | 101% | 109% | 104%
15 | O=C1/C(=C/c2ccccc2)CN(C(=O)C(Cl)Cl)C/C1=C\c1ccccc1 | -14.3% (active) | 2.57% (active) | -38.5% (active) | -3.43% (active) | -35.2% (active) | 35.7% | -1.45% (active) | -14.9% (active) | 25% | -27.6% (active)
16 | Clc1nccc2c(-c3csc(-c4c[nH]c5ccc(Br)cc45)n3)c[nH]c12 | 29% | 3.99% (active) | 8.43% (active) | 14.4% | -14.8% (active) | 55.6% | -10.3% (active) | 15.3% | -48.9% (active) | -34.3% (active)
17 | O=C1Nc2ccccc2/C1=C/c1cccn1CCCCCn1c2ccccc2c(=O)c2ccccc21 | 97.9% | 52.1% | 84.5% | 69.3% | 89.2% | 83.3% | 93.1% | 94.2% | 106% | 73.3%
18 | COc1cc(Nc2nc3ccccc3cc2C(=O)Nc2ccc(F)c(F)c2)cc(OC)c1OC | 30% | 16.8% | 51.5% | 30.5% | 68.3% | 40.4% | 14.2% | 37.9% | 52.3% | 24.4%
19 | CC1(C)C(N)=Nc2cc(OCCCCN3Cc4ccccc4C3)c(OCC3CC3)cc21 | 88.8% | 97.3% | 2.01% (active) | 59.2% | 65.8% | 74.7% | 84.8% | 80.8% | 1.07% (active) | -53.1% (active)
20 | Clc1ccc(CNc2ccc3nc(CCC4CCCCC4)[nH]c3c2)cc1 | 83.5% | 6.84% (active) | 31.4% | 62.8% | 52% | 79% | 73.4% | 69.6% | 71.4% | 45%
21 | C=C[C@]1(C)C=C2CC[C@@H]3C(C)(C)C(=O)CC[C@@]3(C)[C@@H]2CC1 | 108% | 95.3% | 1.04% (active) | 111% | 127% | 97.6% | 101% | 103% | 106% | 103%
22 | CC12CCC(C(=O)CC1=O)C2(C)C (stereo not given) | 110% and 108% | 102% and 84.9% | 105% and 87.4% | 111% and 105% | 106% | 99.2% and 100% | 100% | 107% and 112% | 103% and 91.7% | 102% and 101%
23 | COc1ccc(C/C(C)=C(/c2ccc(OCCN3CCCCCC3)cc2)c2ccc(OC(=O)c3ccccc3)cc2)cc1 | 114% | 89.7% | 104% | 104% | 124% | 106% | 96.1% | 96.8% | 100% | 95.3%
24 | O=C1OCC2=C1C(c1cccc([N+](=O)[O-])c1)c1cc3c(cc1N2CCO)CCC3 (stereo not given) | 3.17% (active) | 7.29% (active) | 38.9% | 30% | 27.8% | 33.1% | -11.7% (active) | -16.4% (active) | 69.9% | 3.09% (active)
